Source: the supplement of paper PMC11732987, “Enantioselective OTUD7B fragment discovery through chemoproteomics screening and high-throughput optimisation” (Communications Chemistry, 2025)

How the values were obtained:
Assay in all cases: log2 ratio of Biotin-Ahx-Ub-VS probe labelling (fragment/DMSO); higher = less target engagement (more negative = stronger competition), active = hit call of the paper (q ≤ 0.05, log2 ratio ≤ -1)
Settings in all cases: compound concentration: 200 uM; treatment time: 3 h
[1] = target: T1, ALG13 (UniProt Q9NP73)
T1 sequence (whole entry): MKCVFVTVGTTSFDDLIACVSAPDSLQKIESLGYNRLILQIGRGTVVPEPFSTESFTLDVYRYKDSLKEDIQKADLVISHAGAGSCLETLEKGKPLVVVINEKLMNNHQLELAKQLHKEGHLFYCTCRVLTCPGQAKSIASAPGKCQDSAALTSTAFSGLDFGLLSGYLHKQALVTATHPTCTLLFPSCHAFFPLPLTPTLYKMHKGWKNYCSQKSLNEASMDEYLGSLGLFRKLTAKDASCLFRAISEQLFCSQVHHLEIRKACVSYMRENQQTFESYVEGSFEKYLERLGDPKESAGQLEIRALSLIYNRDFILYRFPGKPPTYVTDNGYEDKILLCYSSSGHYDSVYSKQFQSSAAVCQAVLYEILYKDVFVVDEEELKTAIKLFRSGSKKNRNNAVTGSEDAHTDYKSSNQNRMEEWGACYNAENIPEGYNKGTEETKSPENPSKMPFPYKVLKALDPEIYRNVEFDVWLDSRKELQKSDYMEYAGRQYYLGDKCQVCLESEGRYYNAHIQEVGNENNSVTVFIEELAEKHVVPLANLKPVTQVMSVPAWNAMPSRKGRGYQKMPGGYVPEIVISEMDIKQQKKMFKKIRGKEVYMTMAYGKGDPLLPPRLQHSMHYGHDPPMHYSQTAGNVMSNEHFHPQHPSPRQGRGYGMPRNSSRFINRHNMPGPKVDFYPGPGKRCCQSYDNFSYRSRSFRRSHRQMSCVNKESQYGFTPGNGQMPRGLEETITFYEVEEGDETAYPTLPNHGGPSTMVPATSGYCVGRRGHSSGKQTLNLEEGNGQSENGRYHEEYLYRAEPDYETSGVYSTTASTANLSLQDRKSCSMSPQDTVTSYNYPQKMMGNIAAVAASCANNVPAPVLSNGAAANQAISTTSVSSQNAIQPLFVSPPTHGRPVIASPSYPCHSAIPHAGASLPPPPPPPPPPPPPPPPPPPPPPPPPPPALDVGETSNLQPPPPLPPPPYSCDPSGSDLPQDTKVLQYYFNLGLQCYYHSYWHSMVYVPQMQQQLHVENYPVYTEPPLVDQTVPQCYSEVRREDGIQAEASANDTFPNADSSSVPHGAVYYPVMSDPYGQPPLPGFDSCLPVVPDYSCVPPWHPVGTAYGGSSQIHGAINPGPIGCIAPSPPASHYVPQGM
In short: (§1)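 Lysate from HEK293T cells, 495 µg per sample in Tris/CHAPS/IGEPAL buffer with protease inhibitors, was treated for 3 h in triplicate with fragment at 200 µM or vehicle. Biotin-Ahx-Ub-VS was next added at 0.5 µM final for 1 h. The labelled DUBs were enriched with NeutrAvidin, digested with LysC and trypsin, and run by diaPASEF LC-MS/MS, with values given as average log2 fragment/vehicle ratios by unpaired t-test on global-median-normalised Spectronaut quantities of proteins with ≥2 unique peptides.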

[2] = target: ATXN3 (UniProt P54252)
In short: as §1

[3] = target: T2, BAP1 (UniProt Q92560)
T2 sequence (whole entry): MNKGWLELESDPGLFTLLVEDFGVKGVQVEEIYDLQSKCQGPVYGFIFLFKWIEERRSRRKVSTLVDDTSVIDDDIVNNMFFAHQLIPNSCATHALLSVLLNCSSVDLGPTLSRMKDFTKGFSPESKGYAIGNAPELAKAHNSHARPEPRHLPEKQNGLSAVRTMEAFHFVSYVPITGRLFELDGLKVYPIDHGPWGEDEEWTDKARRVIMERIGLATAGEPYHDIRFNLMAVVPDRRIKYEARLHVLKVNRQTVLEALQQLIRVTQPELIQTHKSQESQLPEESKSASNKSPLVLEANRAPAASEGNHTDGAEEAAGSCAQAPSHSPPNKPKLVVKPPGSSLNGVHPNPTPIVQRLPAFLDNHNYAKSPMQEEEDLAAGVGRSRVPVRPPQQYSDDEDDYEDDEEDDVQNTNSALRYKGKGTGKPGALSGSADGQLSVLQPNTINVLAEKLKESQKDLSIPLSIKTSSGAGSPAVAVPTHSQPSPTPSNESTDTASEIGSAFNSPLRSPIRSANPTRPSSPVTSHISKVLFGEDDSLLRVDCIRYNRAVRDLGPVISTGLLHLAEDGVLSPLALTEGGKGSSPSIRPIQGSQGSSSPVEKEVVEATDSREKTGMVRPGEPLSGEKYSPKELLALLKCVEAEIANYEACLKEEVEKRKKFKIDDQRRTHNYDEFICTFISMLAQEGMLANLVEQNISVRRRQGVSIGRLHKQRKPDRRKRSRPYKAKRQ
In short: as §1

[4] = target: EIF3F (UniProt O00303)
In short: as §1

[5] = target: EIF3H (UniProt O15372)
In short: as §1

[6] = target: T3, FAM105A (UniProt Q9NUU6)
T3 sequence (whole entry): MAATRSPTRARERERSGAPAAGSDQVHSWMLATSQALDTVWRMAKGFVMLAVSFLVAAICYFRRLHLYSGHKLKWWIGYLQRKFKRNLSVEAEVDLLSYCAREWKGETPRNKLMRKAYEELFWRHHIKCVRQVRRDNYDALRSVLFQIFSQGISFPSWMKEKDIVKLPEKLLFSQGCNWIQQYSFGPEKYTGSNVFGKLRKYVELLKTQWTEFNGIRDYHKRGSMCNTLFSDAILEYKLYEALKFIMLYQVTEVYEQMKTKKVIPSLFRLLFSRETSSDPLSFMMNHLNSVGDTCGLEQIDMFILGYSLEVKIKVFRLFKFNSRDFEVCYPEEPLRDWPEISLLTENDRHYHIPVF
In short: as §1

[7] = target: OTUB1 (UniProt Q96FW1)
In short: as §1

[8] = target: T4, OTUD4 (UniProt Q01804)
T4 sequence (whole entry): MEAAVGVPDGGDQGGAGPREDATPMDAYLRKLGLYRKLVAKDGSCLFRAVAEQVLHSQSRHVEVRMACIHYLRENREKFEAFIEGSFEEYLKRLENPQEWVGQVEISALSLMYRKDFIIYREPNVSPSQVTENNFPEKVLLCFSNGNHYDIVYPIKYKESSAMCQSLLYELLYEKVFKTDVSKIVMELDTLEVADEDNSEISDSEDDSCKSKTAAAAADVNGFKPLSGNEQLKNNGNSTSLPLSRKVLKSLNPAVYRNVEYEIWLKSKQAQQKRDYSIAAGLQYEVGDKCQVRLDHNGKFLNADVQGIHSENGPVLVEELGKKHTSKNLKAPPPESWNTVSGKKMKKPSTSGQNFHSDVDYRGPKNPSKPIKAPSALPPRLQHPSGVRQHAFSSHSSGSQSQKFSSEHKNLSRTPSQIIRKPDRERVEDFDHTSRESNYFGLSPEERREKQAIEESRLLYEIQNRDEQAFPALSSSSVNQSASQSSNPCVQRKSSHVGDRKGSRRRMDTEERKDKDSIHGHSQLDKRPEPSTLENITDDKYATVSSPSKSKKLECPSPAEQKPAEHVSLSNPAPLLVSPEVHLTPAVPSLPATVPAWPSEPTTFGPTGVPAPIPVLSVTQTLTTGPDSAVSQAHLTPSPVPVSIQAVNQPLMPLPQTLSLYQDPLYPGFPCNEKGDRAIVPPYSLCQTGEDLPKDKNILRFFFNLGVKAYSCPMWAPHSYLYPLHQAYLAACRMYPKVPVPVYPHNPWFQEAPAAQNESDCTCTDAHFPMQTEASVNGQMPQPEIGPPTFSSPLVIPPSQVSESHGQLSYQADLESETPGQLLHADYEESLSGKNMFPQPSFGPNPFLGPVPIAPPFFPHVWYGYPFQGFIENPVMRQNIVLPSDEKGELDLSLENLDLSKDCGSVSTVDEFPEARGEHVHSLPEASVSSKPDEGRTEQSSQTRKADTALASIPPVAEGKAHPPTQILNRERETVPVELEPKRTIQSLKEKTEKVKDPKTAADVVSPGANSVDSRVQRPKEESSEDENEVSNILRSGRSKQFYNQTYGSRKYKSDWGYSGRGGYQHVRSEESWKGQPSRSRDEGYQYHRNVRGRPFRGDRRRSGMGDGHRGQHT
In short: as §1

[9] = target: T5, OTUD5 (UniProt Q96G74)
T5 sequence (whole entry): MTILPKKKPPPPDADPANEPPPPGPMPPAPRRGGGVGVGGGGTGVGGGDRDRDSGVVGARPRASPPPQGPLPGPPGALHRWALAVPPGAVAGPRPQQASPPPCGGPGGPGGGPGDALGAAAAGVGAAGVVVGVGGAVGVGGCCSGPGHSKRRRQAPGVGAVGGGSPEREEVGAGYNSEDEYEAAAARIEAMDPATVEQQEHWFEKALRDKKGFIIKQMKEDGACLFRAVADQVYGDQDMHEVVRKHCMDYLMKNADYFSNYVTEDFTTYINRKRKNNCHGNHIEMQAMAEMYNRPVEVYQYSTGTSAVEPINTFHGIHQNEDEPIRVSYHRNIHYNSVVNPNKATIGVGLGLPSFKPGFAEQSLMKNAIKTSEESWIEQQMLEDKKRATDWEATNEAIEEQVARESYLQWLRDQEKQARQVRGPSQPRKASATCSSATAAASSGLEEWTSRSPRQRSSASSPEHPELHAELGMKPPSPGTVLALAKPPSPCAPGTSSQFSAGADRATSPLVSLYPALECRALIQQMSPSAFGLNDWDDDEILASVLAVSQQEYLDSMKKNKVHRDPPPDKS
In short: as §1

Measured: log2 ratio of Biotin-Ahx-Ub-VS probe labelling

Chain of EIF3F (O00303 whole entry): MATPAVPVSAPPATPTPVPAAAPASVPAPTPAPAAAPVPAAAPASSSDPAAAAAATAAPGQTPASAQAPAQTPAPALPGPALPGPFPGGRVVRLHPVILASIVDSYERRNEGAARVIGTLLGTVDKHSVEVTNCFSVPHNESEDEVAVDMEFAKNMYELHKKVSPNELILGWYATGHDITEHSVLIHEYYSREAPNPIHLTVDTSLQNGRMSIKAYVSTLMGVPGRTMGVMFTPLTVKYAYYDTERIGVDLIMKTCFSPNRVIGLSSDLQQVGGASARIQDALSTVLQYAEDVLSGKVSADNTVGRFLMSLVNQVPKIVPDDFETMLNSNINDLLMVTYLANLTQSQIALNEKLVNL
Chain of EIF3H (O15372 whole entry): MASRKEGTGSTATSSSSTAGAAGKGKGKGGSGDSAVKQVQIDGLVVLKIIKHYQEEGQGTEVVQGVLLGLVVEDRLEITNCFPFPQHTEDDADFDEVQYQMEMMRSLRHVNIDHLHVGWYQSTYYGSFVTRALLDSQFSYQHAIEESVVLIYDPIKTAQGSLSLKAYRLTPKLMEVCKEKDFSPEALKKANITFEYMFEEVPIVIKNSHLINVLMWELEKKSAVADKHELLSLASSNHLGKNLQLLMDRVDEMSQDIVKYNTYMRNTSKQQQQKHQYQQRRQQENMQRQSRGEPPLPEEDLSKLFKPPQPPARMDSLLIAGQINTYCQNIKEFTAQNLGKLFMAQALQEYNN
Chain of OTUB1 (Q96FW1 whole entry): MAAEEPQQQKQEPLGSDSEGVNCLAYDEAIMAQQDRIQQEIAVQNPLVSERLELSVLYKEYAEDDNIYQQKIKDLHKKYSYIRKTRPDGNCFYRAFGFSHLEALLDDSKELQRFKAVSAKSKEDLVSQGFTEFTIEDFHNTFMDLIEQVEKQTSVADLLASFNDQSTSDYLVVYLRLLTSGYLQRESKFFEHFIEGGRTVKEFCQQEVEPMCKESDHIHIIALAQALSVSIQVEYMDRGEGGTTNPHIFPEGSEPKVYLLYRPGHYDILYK
Chain of ATXN3 (P54252 whole entry): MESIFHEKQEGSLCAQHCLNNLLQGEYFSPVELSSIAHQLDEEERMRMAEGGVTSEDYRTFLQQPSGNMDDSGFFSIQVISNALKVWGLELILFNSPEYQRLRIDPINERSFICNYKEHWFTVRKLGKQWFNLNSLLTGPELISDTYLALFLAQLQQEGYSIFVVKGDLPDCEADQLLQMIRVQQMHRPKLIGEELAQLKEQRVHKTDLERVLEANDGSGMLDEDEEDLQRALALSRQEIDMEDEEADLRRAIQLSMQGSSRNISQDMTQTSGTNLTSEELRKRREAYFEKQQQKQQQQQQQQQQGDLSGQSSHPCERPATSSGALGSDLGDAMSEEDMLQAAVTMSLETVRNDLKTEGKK

O=C(CCl)N1CCCCC12CCOCC2
inactive: [1] 0.112 | [2] -0.355 | [4] -0.323 | [5] -0.162 | [6] 0.208 | [7] -0.126 | [8] -0.484 | [9] -0.461
active: [3] -1.05
